Consider eight compounds from PubChem BioAssay (EPA / NIEHS).

Settings in all cases: mRNA level, 48 h; actives raise or lower the signal
Read-out in one assay: CYP2E1 (gene 1571)
Kind of assay: LTEA_HepaRG_CYP2E1: Life Technologies and Expression Analysis (LTEA) Assay for CYP2E1 using HepaRG (AID 2283485). The method, boiled down:
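CYP2E1 transcript was measured by TaqMan qRT-PCR in human HepaRG cultures after 48 h chemical exposure (top 100 uM, half-log steps, 0.5% DMSO vehicle). Housekeeping-gene normalization; gain or loss fitted relative to DMSO baseline.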

Read-out in assay [1]: DNA damage-inducible transcript 3 (DDIT3), DDIT3 (gene 1649)
Kind of assay: LTEA_HepaRG_DDIT3: Life Technologies and Expression Analysis (LTEA) Assay for DNA damage-inducible transcript 3 (DDIT3) using HepaRG (AID 2283488). The method, boiled down:
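qRT-PCR readout (Fluidigm TaqMan), housekeeping-normalized to ACTB, GAPDH, POLR2A. HepaRG cells, 48 h exposure, 8-point half-log series from 100 uM in 0.5% DMSO, duplicates. Gain or loss of signal fitted against DMSO baseline.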

Read-out in assay [2]: Early growth response protein 1 (EGR1) transcription factor, EGR1 (gene 1958)
Put plainly: LTEA_HepaRG_EGR1: Life Technologies and Expression Analysis (LTEA) Assay for Early growth response protein 1 (EGR1) transcription factor using HepaRG (AID 2283490). An outline of the steps: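 HepaRG, 48 h exposure, 8-pt half-log series from 100 uM, 0.5% DMSO vehicle; EGR1 transcript by TaqMan qRT-PCR (Fluidigm array), housekeeping-normalized; bidirectional fit relative to DMSO baseline.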

Read-out in assay [3]: Ezrin (EZR), EZR (gene 7430)
Put plainly: LTEA_HepaRG_EZR: Life Technologies and Expression Analysis (LTEA) Assay for Ezrin (EZR) using HepaRG (AID 2283491). An outline of the steps:
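Read-out is EZR transcript level by qRT-PCR, normalized to three housekeeping genes and fitted bidirectionally against the DMSO control. Human HepaRG cells received test chemicals for 48 h at eight half-log concentrations up to 100 uM in 0.5% DMSO.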

Read-out in assay [4]: Cytochrome P450 3A7 (Homo sapiens) (UniProt P24462)
Put plainly: LTEA_HepaRG_CYP3A7: Life Technologies and Expression Analysis (LTEA) Assay for CYP3A7 using HepaRG (AID 2283492). The method, boiled down:
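qRT-PCR of CYP3A7 in HepaRG lysates after 48 h treatment; concentration-response (8 points, max 100 uM) analysed bidirectionally relative to 0.5% DMSO controls.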

Read-out in a further assay: CYP3A5 (gene 1577)
Put plainly: LTEA_HepaRG_CYP3A5: Life Technologies and Expression Analysis (LTEA) Assay for CYP3A5 using HepaRG (AID 2283493). An outline of the steps: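 qRT-PCR read-out: CYP3A5 transcript in HepaRG lysates, housekeeping-normalized (ACTB/GAPDH/POLR2A), fitted bidirectionally against 0.5% DMSO baseline. Exposure 48 h, eight half-log concentrations up to 100 uM, duplicates.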

Read-out in assay [5]: Fatty Acid-Binding Protein 1 (FABP1), FABP1 (gene 2168)
Kind of assay: LTEA_HepaRG_FABP1: Life Technologies and Expression Analysis (LTEA) Assay for Fatty Acid-Binding Protein 1 (FABP1) using HepaRG (AID 2283494). An outline of the steps: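 qRT-PCR readout of FABP1 transcript (normalized to three housekeeping genes) after 48 h chemical exposure of HepaRG cells; eight concentrations, half-log steps, max 100 uM, 0.5% DMSO vehicle; gain or loss fitted relative to DMSO baseline.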

Read-out in assay [6]: Glutathione S-Transferase (GSTA2), GSTA2 (gene 2939)
Kind of assay: LTEA_HepaRG_GSTA2: Life Technologies and Expression Analysis (LTEA) Assay for Glutathione S-Transferase (GSTA2) using HepaRG (AID 2283497). An outline of the steps:
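qRT-PCR readout of GSTA2 transcript, normalized to three housekeeping genes, fitted bidirectionally against 0.5% DMSO baseline. Differentiated HepaRG cells received compound for 48 h at 8 concentrations (top 100 uM, half-log steps).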

Read-out in assay [7]: Glutamate-cysteine ligase catalytic (GCLC), GCLC (gene 2729)
Kind of assay: LTEA_HepaRG_GCLC: Life Technologies and Expression Analysis (LTEA) Assay for Glutamate-cysteine ligase catalytic (GCLC) using HepaRG (AID 2283498). The method, boiled down: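 HepaRG, 48 h exposure, 8-pt half-log series from 100 uM, 0.5% DMSO vehicle; TaqMan qRT-PCR for GCLC mRNA, housekeeping-normalized; bidirectional curve fit vs DMSO baseline.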

Read-out in assay [8]: growth arrest and DNA damage 45 (GADD45G), GADD45G (gene 10912)
Kind of assay: LTEA_HepaRG_GADD45G: Life Technologies and Expression Analysis (LTEA) Assay for growth arrest and DNA damage 45 (GADD45G) using HepaRG (AID 2283499). An outline of the steps: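 Concentration-response in HepaRG: 48 h dosing, 0.5% DMSO, highest level 100 uM. GADD45G expression by qRT-PCR, normalised to endogenous controls; bidirectional fit to DMSO.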

Read-out in assay [9]: Glutamate-cysteine ligase regulatory (GCLM), GCLM (gene 2730)
Kind of assay: LTEA_HepaRG_GCLM: Life Technologies and Expression Analysis (LTEA) Assay for Glutamate-cysteine ligase regulatory (GCLM) using HepaRG (AID 2283500). The method, boiled down: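 HepaRG, 48 h dosing, 100 uM top, half-log x8, 0.5% DMSO vehicle. Readout: GCLM mRNA by TaqMan qRT-PCR, housekeeping-normalized (ACTB/GAPDH/POLR2A). Curves fit bidirectionally vs DMSO baseline.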

Read-out in assay [10]: Glutathione S-transferase M3 (GSTM3), GSTM3 (gene 2947)
Put plainly: LTEA_HepaRG_GSTM3: Life Technologies and Expression Analysis (LTEA) Assay for Glutathione S-transferase M3 (GSTM3) using HepaRG (AID 2283501). The method, boiled down:
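Expression of GSTM3 is determined by qRT-PCR in human liver HepaRG cells treated 48 h with an 8-point half-log range from 100 uM in 0.5% DMSO.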

Read-out in assay [11]: Heat shock 70 kDa protein 1 (HSPA1A), gene 3303
Kind of assay: LTEA_HepaRG_HSPA1A: Life Technologies and Expression Analysis (LTEA) Assay for Heat shock 70 kDa protein 1 (HSPA1A) using HepaRG (AID 2283502). The method, boiled down: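 HepaRG, 48 h exposure, 8-pt half-log CRC from 100 uM in 0.5% DMSO, duplicates. Readout: TaqMan qRT-PCR of HSPA1A mRNA, housekeeping-normalized (ACTB/GAPDH/POLR2A). Bidirectional fit vs 0.5% DMSO baseline.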

Read-out in assay [12]: Hypoxia-inducible factor 1-alpha (Homo sapiens) (UniProt Q16665)
Kind of assay: LTEA_HepaRG_HIF1A: Life Technologies and Expression Analysis (LTEA) Assay for Hypoxia-inducible factor 1 (HIF1A) Trancription factor using HepaRG (AID 2283503). An outline of the steps:
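Gain- or loss-of-signal HIF1A mRNA changes are fitted against a DMSO baseline. HepaRG cultures receive eight concentrations, highest 100 uM, for 48 h in serum-free induction medium with 0.5% DMSO.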

Read-out in assay [13]: 3-Hydroxy-3-Methylglutaryl-CoA Synthase 2 (HMGCS2), HMGCS2 (gene 3158)
Kind of assay: LTEA_HepaRG_HMGCS2: Life Technologies and Expression Analysis (LTEA) Assay for 3-Hydroxy-3-Methylglutaryl-CoA Synthase 2 (HMGCS2) using HepaRG (AID 2283504). The method, boiled down: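 This steatosis marker was read as HMGCS2 mRNA change in HepaRG cells treated 48 h with up to 100 uM chemical. Normalisation used housekeeping genes; activity in either direction was fitted relative to 0.5% DMSO vehicle.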

Read-out in assay [14]: Cytochrome P450 4A22 (Homo sapiens) (UniProt Q5TCH4)
Put plainly: LTEA_HepaRG_CYP4A22: Life Technologies and Expression Analysis (LTEA) Assay for Cytochrome P450 4A22 (CYP4A22) using HepaRG (AID 2283495). The method, boiled down:
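Concentration-response (8 points, max 100 uM, 0.5% DMSO) in human HepaRG liver cells after 48 h exposure. CYP4A22 mRNA by TaqMan qRT-PCR with housekeeping-gene normalization.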

Read-out in assay [15]: Cytochrome P450 7A1 (Homo sapiens) (UniProt P22680)
Put plainly: LTEA_HepaRG_CYP7A1: Life Technologies and Expression Analysis (LTEA) Assay for Cytochrome P450 7A1 (CYP7A1) using HepaRG (AID 2283496). The method, boiled down:
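Using 0.5% DMSO as vehicle and baseline, chemicals were tested in duplicate over an 8-point range from 100 uM on HepaRG cells for 48 h; qRT-PCR signals were normalised to ACTB, GAPDH and POLR2A.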

Read-out in assay [16]: Pro-epidermal growth factor (Homo sapiens) (UniProt P01133)
Put plainly: LTEA_HepaRG_EGF: Life Technologies and Expression Analysis (LTEA) Assay for Epidermal growth factor (EGF) using HepaRG (AID 2283489). The method, boiled down: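 Concentration-response mRNA assay: HepaRG cells dosed 48 h (max 100 uM, 0.5% DMSO), EGF measured by qRT-PCR and normalized to ACTB/GAPDH/POLR2A.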

Read-out in assay [17]: Cytochrome P450 3A4 (Homo sapiens) (UniProt P08684)
Put plainly: LTEA_HepaRG_CYP3A4: Life Technologies and Expression Analysis (LTEA) Assay for CYP3A4 using HepaRG (AID 2283487). An outline of the steps:
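HepaRG, 48 h exposure, 8-pt CRC from 100 uM (half-log), 0.5% DMSO, duplicates; serum-free induction medium. Readout: CYP3A4 mRNA, qRT-PCR, ACTB/GAPDH/POLR2A normalization. Bidirectional fit vs DMSO.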

The structures appear in SMILES notation. Calls of active or inactive are those of the source. How the source made its calls: active means hit-call score of the fitted dose curve at least 0.9, where 1 is the maximum; inactive means score below 0.9.

Sequence of Hypoxia-inducible factor 1-alpha (Homo sapiens) (Q16665 whole entry, looked up): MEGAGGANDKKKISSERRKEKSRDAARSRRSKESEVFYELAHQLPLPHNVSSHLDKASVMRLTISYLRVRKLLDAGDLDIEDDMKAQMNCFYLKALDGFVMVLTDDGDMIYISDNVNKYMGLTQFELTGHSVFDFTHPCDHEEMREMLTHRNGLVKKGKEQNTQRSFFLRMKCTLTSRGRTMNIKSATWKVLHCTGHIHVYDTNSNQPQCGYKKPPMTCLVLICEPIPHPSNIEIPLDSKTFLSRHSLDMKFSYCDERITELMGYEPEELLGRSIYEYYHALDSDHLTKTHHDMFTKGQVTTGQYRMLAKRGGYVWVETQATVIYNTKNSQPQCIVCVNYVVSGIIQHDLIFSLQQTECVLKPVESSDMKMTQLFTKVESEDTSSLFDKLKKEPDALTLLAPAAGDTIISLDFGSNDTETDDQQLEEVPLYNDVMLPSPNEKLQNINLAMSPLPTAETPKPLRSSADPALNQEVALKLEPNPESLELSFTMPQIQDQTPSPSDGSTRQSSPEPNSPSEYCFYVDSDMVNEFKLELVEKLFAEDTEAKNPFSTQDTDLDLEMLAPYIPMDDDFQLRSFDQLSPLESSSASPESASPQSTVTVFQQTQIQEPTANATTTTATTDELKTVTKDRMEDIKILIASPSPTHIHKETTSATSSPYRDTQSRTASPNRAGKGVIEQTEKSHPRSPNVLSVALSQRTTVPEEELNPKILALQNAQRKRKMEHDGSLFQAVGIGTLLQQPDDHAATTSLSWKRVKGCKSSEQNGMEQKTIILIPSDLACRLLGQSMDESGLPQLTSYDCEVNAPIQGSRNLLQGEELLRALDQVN
Sequence of Cytochrome P450 3A7 (Homo sapiens) (P24462 whole entry, looked up): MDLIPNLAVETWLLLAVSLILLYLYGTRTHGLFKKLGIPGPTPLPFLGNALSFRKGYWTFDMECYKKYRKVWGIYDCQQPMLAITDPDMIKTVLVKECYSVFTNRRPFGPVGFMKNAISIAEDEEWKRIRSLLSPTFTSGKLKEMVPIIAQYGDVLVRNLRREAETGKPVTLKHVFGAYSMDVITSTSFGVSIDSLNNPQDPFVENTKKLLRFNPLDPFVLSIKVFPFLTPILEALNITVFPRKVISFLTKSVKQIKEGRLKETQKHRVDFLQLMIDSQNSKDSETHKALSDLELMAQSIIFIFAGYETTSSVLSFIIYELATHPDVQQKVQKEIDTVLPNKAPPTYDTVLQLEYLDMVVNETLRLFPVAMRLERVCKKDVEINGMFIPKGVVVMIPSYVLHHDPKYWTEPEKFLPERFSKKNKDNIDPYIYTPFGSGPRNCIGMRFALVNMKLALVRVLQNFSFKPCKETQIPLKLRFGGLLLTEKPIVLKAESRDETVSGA
Sequence of Cytochrome P450 3A4 (Homo sapiens) (P08684 whole entry, looked up): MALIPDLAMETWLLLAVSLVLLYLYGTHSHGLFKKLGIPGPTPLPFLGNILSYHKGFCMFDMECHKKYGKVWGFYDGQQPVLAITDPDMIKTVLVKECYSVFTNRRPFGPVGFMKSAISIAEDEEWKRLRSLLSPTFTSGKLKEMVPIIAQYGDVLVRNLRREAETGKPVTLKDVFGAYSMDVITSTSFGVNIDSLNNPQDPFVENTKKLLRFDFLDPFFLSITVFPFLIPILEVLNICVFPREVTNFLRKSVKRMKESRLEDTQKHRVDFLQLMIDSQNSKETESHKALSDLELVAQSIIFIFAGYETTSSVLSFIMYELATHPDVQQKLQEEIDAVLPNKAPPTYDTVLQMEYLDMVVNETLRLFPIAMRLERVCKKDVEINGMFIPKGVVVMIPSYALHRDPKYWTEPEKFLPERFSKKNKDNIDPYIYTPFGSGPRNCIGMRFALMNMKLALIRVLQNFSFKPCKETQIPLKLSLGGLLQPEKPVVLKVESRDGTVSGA

For `c1ccc(-c2ccccc2)cc1`, the outcome (with CYP2E1 (gene 1571); in assay [1]; in assay [2]; in assay [3]; in assay [4]; in the assay with CYP3A5 (gene 1577)) was inactive. Besides, the call in [5], in assay [6], in assay [7], in assay [8], in assay [9] and in [10] was inactive. Also, the compound was called inactive in assay [11], in assay [12] and in [13].
Turning to `CC(C)C(=O)OCC(C)(C)C(OC(=O)C(C)C)C(C)C` (centres undefined), the call (in the assay with CYP2E1 (gene 1571); in [1]; in assay [3]; in assay [4]; with CYP3A5 (gene 1577); in [5]) was inactive. The result in [14], in assay [15], in [6], in [7], in assay [8] and in assay [9] was inactive. In addition, the compound was classed as inactive in [11], in [12] and in [13].
`Nn1cnnc1`: the call (with CYP2E1 (gene 1571); in [16]; in assay [3]; in [4]; with CYP3A5 (gene 1577); in [5]) was inactive. In addition, the call in [14], in assay [15], in assay [6], in [7], in assay [8] and in assay [9] was inactive. Also, the compound was classed as inactive in assay [10], in assay [11], in assay [12] and in assay [13].
Take `C[C@]12CCC(=O)C=C1CC[C@@H]1[C@@H]2CC[C@]2(C)C(=O)CC[C@@H]12`: the AC50 was 1.16 µM (active) with CYP2E1 (gene 1571), 50 µM (active) in the assay with CYP3A5 (gene 1577), 12.5 µM (active) in assay [5] and 4.69 µM (active) in assay [15]. Moreover, the compound was called inactive in assay [1], in assay [16], in assay [3], in [4], in assay [6] and in [7]. Also, the compound was called inactive in [9], in [11] and in assay [13].
Consider `COc1ccc(O)c(C(C)(C)C)c1`, for which the outcome (with CYP2E1 (gene 1571); in assay [3]; in assay [4]; in the assay with CYP3A5 (gene 1577); in assay [5]; in assay [14]) was inactive. Moreover, the compound was classed as inactive in assay [15], in assay [6], in assay [7], in assay [8], in [9] and in [11]. Further, the compound was called inactive in assay [12] and in assay [13]. In assay [17], the AC50 is 66.4 µM (active).
As for `ClC1=C(Cl)[C@]2(Cl)[C@@H]3[C@@H](Cl)[C@H]4O[C@H]4[C@@H]3C1(Cl)C2(Cl)Cl`, the AC50 is 25.5 µM (active) in the assay with CYP2E1 (gene 1571); 1.77 µM (active) in assay [4]; 50 µM (active) in assay [5]; 24.9 µM (active) in assay [14]; 13.3 µM (active) in [15]; 82.5 µM (active) in assay [6]. In assay [13], the AC50 is 18.4 µM (active). Moreover, the call (in [2]; in assay [3]; with CYP3A5 (gene 1577); in assay [7]; in assay [8]; in [9]) was inactive. Also, the call in assay [10], in [11] and in assay [12] was inactive.
Turning to `O=C(O)C(F)(F)C(F)(F)C(F)(F)C(F)(F)C(F)(F)F`, the call (with CYP2E1 (gene 1571); in [16]; in [3]; in [4]; with CYP3A5 (gene 1577); in assay [15]) was inactive. In addition, the outcome in assay [6], in assay [7], in assay [8], in assay [9], in [11] and in assay [12] was inactive. In addition, the AC50 is 12 µM (active) in assay [5] and 2.41 µM (active) in assay [13].
Turning to `O=C(N[C@H]1CN2CCC1CC2)c1cc2ccoc2cn1`, the outcome (with CYP2E1 (gene 1571); in assay [16]; in assay [3]; in assay [4]; in the assay with CYP3A5 (gene 1577); in [5]) was inactive. Also, the result in assay [15], in assay [6], in [7], in assay [8], in assay [9] and in assay [10] was inactive. Further, the call in [11], in assay [12] and in [13] was inactive.
